Assay results reported in PubChem BioAssay.
Calls of active or inactive are those of the source. Unless noted, no rule for the calls is given here.

Columns and labels:
[1] = compound effects on lung adenocarcinoma cell viability – A549, calcein-AM fluorescence, 48 h, basal, profiling panel (AID 1162); conditions: higher = more signal; also: test concentration not given here
[2] = compound effects on differentiated 3T3-L1 adipocyte viability – cell-based, 3T3-L1 adipocytes, calcein-AM fluorescence, 48 h, basal, profiling panel (AID 1163); conditions: 3T3-L1 adipocytes viability, higher = more signal; also: test concentration not given here
[3] = compound effects on hepatocellular carcinoma cell viability – HepG2, calcein-AM fluorescence, 48 h, basal, profiling panel (AID 1164); conditions: higher = more signal; also: test concentration not given here
[4] = compound effects on multiple myeloma cell viability – MM1S, calcein-AM fluorescence, 48 h, basal, profiling panel (AID 1165); conditions: higher = more signal; also: test concentration not given here
[5] = calcein-AM signal in unstimulated myeloma cells – cell-based, calcein-AM fluorescence, 48 h, PK04 Diversity Set, profiling panel (AID 1166); conditions: RPMI8226 myeloma viability, higher = more signal;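 also: cells grown under basal conditions without added stimulus; test concentration not given here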
[6] = JC-1 mitochondrial signal, unstimulated HepG2 cells – cell-based, JC-1 fluorescence, 24 h, 100 nL compound, profiling panel (AID 1167); conditions: HepG2 mitochondrial potential, higher = more signal; also: test concentration not given here
[7] = JC-1 mitochondrial signal, unstimulated adipocytes – cell-based, JC-1 fluorescence, 3T3-L1 adipocytes, 24 h, 100 nL compound, profiling panel (AID 1168); conditions: JC-1 mitochondrial fluorescence, higher = more signal, called active from +8 up or from −8 down; also: test concentration not given here
[8] = JC-1 mitochondrial signal, unstimulated myeloma cells – cell-based, JC-1 fluorescence, RPMI8226, 24 h, 100 nL compound, profiling panel (AID 1169); conditions: JC-1 mitochondrial potential fluorescence, higher = more signal; also: test concentration not given here
[9] = JC-1 mitochondrial signal, unstimulated MM1S myeloma – cell-based, JC-1 fluorescence, 24 h, 100 nL compound, profiling panel (AID 1170); conditions: MM1S mitochondrial potential, higher = more signal; also: test concentration not given here
[10] = resazurin metabolic signal in A549 cells – cell-based, resazurin fluorescence, 24 h, PK04 Diversity Set, profiling panel (AID 1171); conditions: A549 viability, higher = more signal, called active from +8 up or from −8 down; also: test concentration not given here
[11] = resazurin metabolic signal in HepG2 cells – cell-based, resazurin fluorescence, 24 h, PK04 Diversity Set, profiling panel (AID 1172); conditions: HepG2 viability, higher = more signal; also: test concentration not given here
[12] = budding yeast growth changes without added modifier – OD600, strain BY4716, 24 h, basal condition, primary screen (AID 1173); conditions: S. cerevisiae BY4716 growth, OD600, 24 h; higher = more signal, called active from +8 up or from −8 down
[13] = viability profiling in MM1S myeloma cells – cell-based, resazurin fluorescence, basal, 24 h, PK04 Diversity Set, profiling panel (AID 1174); conditions: higher = more signal, called active from +8 up or from −8 down; also: test concentration not given here
[14] = target: Dihydroorotate dehydrogenase (quinone), mitochondrial (Plasmodium falciparum (isolate 3D7)) (UniProt Q08210); assay: inhibition of P. falciparum DHODH – biochemical, C-terminal His tag, absorbance 600 nm, primary screen (AID 1175); conditions: PfDHODH enzyme, DCIP absorbance 600 nm; higher = more signal, called active from +8 up or from −8 down;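 also: recombinant parasite enzyme with a five histidine tag at its C terminus; test concentration not given here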
Sequence of Dihydroorotate dehydrogenase (quinone), mitochondrial (Plasmodium falciparum (isolate 3D7)) (Q08210 whole entry, looked up): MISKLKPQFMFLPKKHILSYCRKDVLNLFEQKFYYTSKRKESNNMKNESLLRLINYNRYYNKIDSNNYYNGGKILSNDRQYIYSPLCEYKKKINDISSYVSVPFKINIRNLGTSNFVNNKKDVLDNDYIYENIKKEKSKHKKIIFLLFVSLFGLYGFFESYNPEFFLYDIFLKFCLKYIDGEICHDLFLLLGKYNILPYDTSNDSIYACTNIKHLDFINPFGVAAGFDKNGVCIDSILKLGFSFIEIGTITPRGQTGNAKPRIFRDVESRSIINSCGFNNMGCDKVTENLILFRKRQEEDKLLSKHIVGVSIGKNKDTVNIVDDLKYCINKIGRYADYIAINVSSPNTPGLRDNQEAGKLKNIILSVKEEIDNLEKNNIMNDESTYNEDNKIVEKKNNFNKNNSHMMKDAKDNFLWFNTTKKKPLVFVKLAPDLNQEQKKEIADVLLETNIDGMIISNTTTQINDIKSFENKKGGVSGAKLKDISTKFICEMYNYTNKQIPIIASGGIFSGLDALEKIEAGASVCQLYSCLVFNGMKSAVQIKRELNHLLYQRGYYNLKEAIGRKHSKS

[15] = inhibition of PAO1 biofilm formation – strain PAO1, LB-PBS medium, absorbance 600 nm, primary screen (AID 1176); also: test concentration not given here; conditions: P. aeruginosa PAO1 growth/biofilm, A600, 12 h; higher = more signal
[16] = growth modulation of vineyard yeast isolate – strain RM11-1a, OD600, basal, 24 h, primary screen (AID 1177);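 also: cultures grown under basal conditions with no added stressor; test concentration not given here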; conditions: S. cerevisiae RM11-1a growth, OD600, 24 h; higher = more signal, called active from +8 up or from −8 down
[17] = growth of efflux-deficient E. coli DRC39 – strain DRC39, OD650, 24 h, E. coli filamentation inducers, primary screen (AID 1178);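 also: growth measured as culture turbidity by optical density at 650 nm; test concentration not given here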; conditions: E. coli DRC39 acrAB, higher = more signal, called active from +8 up or from −8 down
[18] = growth of efflux-deficient E. coli DRC39 – strain DRC39, OD650, 48 h, E. coli filamentation inducers, primary screen (AID 1179);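 also: screen aims at cell division blockers that make cells filament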; conditions: E. coli DRC39 delta-acrAB growth, higher = more signal, called active from +8 up or from −8 down
[19] = viability profiling in RPMI8226 myeloma cells – cell-based, resazurin fluorescence, basal, 24 h, PK04 Diversity Set, profiling panel (AID 1180); conditions: higher = more signal;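 also: RPMI8826 multiple myeloma cell line at 5000 cells per well; test concentration not given here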
[20] = target: E3 ubiquitin-protein ligase XIAP (Homo sapiens) (UniProt P98170); assay: small molecules binding XIAP protein – biophysical, small-molecule microarray, fluorescence 635 nm, primary screen (AID 1181); conditions: higher = more signal;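 also: score merges 667 nm emission and signal to noise over triplicate slides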
Sequence of E3 ubiquitin-protein ligase XIAP (Homo sapiens) (P98170 whole entry, looked up): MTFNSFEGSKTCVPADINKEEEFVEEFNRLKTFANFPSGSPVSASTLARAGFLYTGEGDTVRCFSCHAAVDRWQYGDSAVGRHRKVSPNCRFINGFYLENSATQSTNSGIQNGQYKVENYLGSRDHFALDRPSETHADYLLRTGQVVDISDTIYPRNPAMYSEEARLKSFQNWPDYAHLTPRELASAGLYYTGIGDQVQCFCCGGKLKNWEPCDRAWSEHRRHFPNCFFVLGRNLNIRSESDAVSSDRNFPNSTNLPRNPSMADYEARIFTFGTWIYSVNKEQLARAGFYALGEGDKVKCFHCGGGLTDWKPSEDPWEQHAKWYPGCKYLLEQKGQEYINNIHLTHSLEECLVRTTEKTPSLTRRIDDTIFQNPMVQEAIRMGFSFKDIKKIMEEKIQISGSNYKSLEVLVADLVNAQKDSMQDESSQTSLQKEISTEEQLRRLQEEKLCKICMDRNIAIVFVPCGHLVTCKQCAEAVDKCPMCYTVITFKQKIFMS

Row | Compound | z-score [1] | z-score [2] | z-score [3] | z-score [4] | z-score [5] | z-score [6] | z-score [7] | z-score [8] | z-score [9] | z-score [10] | z-score [11] | z-score [12] | z-score [13] | composite z-score [14] | z-score [15] | z-score [16] | z-score [17] | z-score [18] | z-score [19] | composite z-score [20]
1 | Cc1ccc(F)cc1S(=O)(=O)N[C@@H]1CCN(Cc2ccc(Br)cc2)C1 | -0.0023 | -1.01 | -0.65 | -1.24 | -1.29 | 0.261 | 0.0995 (inactive) | -0.645 | -0.555 | 0.728 (inactive) | -0.281 | -11.9 (active) | 0.611 (inactive) | -0.573 (inactive) | -0.73 (inactive) | -0.184 (inactive) | 1.13 (inactive) | -0.795 (inactive) | 0.264 | -0.17
2 | CC(C)C(CO)N1C(=O)[C@@H]2[C@H]3C(=O)OCC=C[C@H]3OC23C=CCN(c2ccc(Cl)cc2)C(=O)[C@@H]13 (stereo not given in full) | -0.713 | 0.556 | 0.813 | 1.04 | -0.356 | 0.465 | 0.959 (inactive) | -0.212 | 0.497 | 0.504 (inactive) | -0.0883 | 0.646 (inactive) | 0.679 (inactive) | 1.13 (inactive) | -1.13 (inactive) | 1.48 (inactive) | 0.969 (inactive) | 0.646 (inactive) | 1.08 | -0.21
3 | CCCNC(=O)[C@@H]1c2ccccc2C(=O)N(Cc2ccc(OC(F)(F)F)cc2)[C@H]1c1ccc(CO)cc1 | 1.17 | 0.385 | 2.08 | 0.157 | 0.485 | 3.22 | 1.22 (inactive) | 0.432 | 0.129 | 0.285 (inactive) | 0.266 | 0.0357 (inactive) | 0.186 (inactive) | -0.966 (inactive) | -0.217 (inactive) | 0.532 (inactive) | 0.659 (inactive) | 1.34 (inactive) | 0.584 | 0.155
4 | COCC(=C=CC[C@H](O)c1ccc(CO)o1)CCO | 0.0135 | -0.651 | 0.676 | -0.558 | 0.368 | -0.649 | -0.0348 (inactive) | -0.495 | 0.363 | -0.0239 (inactive) | -0.116 | -1.63 (inactive) | -0.0463 (inactive) | -2.35 (inactive) | -0.165 (inactive) | 0.256 (inactive) | -0.401 (inactive) | -0.524 (inactive) | 0.036 | 0.536
5 | CN(C)c1ccc(C(O)C2C=CC3C(=O)NC(=O)C3N2Nc2ccccn2)cc1 (stereo not given) | -0.8 | -0.358 | -0.331 | -0.286 | -0.333 | -1.21 | -0.339 (inactive) | -0.492 | 0.468 | -0.348 (inactive) | -0.8 | 1.03 (inactive) | -1.21 (inactive) | 0.957 (inactive) | 0.503 (inactive) | 0.489 (inactive) | -0.738 (inactive) | 0.0674 (inactive) | -1.79 | 0.0726
6 | CCCC[C@@H](O)C1=C(COC)C[C@H]2C(=O)N(C)C(=O)[C@H]2[C@H]1CO | 1.28 | 1.13 | 1.48 | -0.211 | 0.536 | 1.23 | -0.987 (inactive) | 0.335 | -1.98 | 0.368 (inactive) | 0.798 | -3.7 (inactive) | -0.264 (inactive) | -1.43 (inactive) | 1.04 (inactive) | -2.16 (inactive) | 2.43 (inactive) | 0.964 (inactive) | 1.3 | -0.109
7 | C=C[C@@H](OC)[C@H](OC(=O)Nc1ccc(OC)cc1)c1ccc(O)c(F)c1 | -0.705 | 0.792 | -0.723 | -2.17 | -2.47 | -2.82 | -1.1 (inactive) | -0.276 | -0.0233 | -0.0973 (inactive) | -0.902 | -6.91 (inactive) | -0.967 (inactive) | -1.1 (inactive) | 0.741 (inactive) | -0.175 (inactive) | 0.146 (inactive) | -0.355 (inactive) | -0.877 | 0.252
8 | Cc1ccc(S[C@]2(C(=O)NCc3ccccc3)CC(=O)N(C3CCCCC3)[C@@H]2c2ccc(CO)cc2I)cc1 | -0.0709 | 0.183 | 0.398 | -1.93 | -3.39 | 0.521 | 0.97 (inactive) | -0.464 | -1.62 | -0.99 (inactive) | -0.636 | -0.799 (inactive) | -1.82 (inactive) | -0.11 (inactive) | 0.82 (inactive) | -0.505 (inactive) | 0.509 (inactive) | 0.323 (inactive) | -2.24 | -0.0095
9 | CCOC(=O)C[C@H]1[C@H](OC(=O)c2ccc(C(=O)c3ccccc3)cc2)[C@@H](NC(=O)CC(C)C)c2cc(OCCCO)ccc2N1C(=O)c1ccccc1 | -1.43 | -0.408 | -0.0606 | 0.0631 | -1.11 | 1.49 | 0.275 (inactive) | 0.52 | 0.242 | 0.256 (inactive) | -0.358 | 0.325 (inactive) | 0.0303 (inactive) | -0.235 (inactive) | 0.714 (inactive) | -0.0649 (inactive) | -0.794 (inactive) | -0.717 (inactive) | -0.281 | -0.0773
